Screens deposited in PubChem BioAssay by National Center for Advancing Translational Sciences (NCATS).
Shiga toxin inh: A qHTS for Small Molecule Inhibitors of Shiga Toxin; Vero cells, Shiga toxin protein synthesis inhibition reporter; inhibition, % at 38.7 µM; hit rate 9.2% among 290,000; AID 2315, 2010; in the data active = inhibition mostly above about 28%, no sharp cut-off; inactive = mostly below about 43%; note: 0% is about no effect
Tb PYK inh: qHTS of Trypanosoma Brucei Inhibitors | TbPYK enzyme, Kinase-Glo Plus ATP luminescence, 45 min | Potency, µM (highest dose often 76.8 µM), inactives show at the highest dose activity, negative = inhibition, actives largely listed as inhibitors | hit rate 0.12% among 410,000; note: potency is the fitted concentration of half-maximal effect; % is set by controls: 0 for no effect and ±100 for the full control effect; nearly all actives have a fitted effect of over 50% in size
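Luminescence from Kinase-Glo Plus, added after a 45-minute room-temperature reaction, served as the end-point read-out. The enzyme and substrate were preincubated with compound before ADP (130 uM final) initiated turnover. Concentration-effect curves came from normalized qHTS data.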
CHX counter: Cycloheximide Counterscreen for Small Molecule Inhibitors of Shiga Toxin. cell reporter, cycloheximide protein synthesis inhibition counterscreen. max response, %. hit rate 12% among 300,000; in the data active = max response mostly above about 13%, no sharp cut-off; inactive = mostly below about 14%; note: read at 38.3 µM for the half of the compounds with a filed dose; 0% is about no effect
Giardia FBPA inh: qHTS Assay for Inhibitors of Fructose-1,6-bisphosphate Aldolase from Giardia Lamblia. A8B2U2. purified Giardia FBPA. Potency, µM (doses to about 59.6 µM), for inactives: at the highest dose activity, negative = inhibition, hits mostly inhibitors. hit rate 0.71% among 290,000; note: potency is the fitted concentration of half-maximal effect; % is set by controls: 0 for no effect and ±100 for the full control effect; nearly all actives have a fitted effect of over 55% in size
Target sequence (A8B2U2 whole entry, looked up): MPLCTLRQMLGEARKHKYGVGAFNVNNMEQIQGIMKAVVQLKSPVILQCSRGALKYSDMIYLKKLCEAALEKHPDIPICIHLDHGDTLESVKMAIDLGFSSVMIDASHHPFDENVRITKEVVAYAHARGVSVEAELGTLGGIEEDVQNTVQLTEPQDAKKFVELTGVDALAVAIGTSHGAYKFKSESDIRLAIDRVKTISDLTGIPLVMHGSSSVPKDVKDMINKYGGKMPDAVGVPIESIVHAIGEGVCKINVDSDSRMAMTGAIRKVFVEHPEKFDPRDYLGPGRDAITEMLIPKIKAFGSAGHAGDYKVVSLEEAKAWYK
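Giardia FBPA (40 nM reagent) was preincubated 10 min at RT with compound (up to 57.5 uM final), then substrate plus GAPDH/TPI/NAD/arsenate coupling system with diaphorase/resazurin was added; resorufin fluorescence (525/598 nm) was read after 20 min.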
LmPK inh: qHTS Assay for Inhibitors of Leishmania Mexicana Pyruvate Kinase (LmPK). Potency, µM (top dose mostly 57.5 µM), inactives show top-dose activity change, negative = inhibition, most hits filed as inhibitors. purified LmPK, Kinase-Glo ATP luminescence, 1 h. hit rate 0.37% among 290,000. Q27686; note: potency is the fitted concentration of half-maximal effect; % is set by controls: 0 for no effect and ±100 for the full control effect
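Screened at intermediate enzyme activity to detect both inhibitors and activators: LmPK at 0.1 nM, with a 0.5 nM enzyme column as activation reference. PEP 0.5 mM, ADP 0.1 mM; ATP detected by luminescence after 1 h.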
Sm TGR block: qHTS Assay for the Inhibitors of Schistosoma Mansoni Peroxiredoxins; Schistosoma mansoni thioredoxin glutathione reductase (TGR), Q962Y6; purified TGR, DTNB reduction, TNB absorbance 405 nm; Potency, µM (doses to about 114 µM), without a hit: top-dose activity change, negative = inhibition, most hits filed as inhibitors; hit rate 3% among 360,000; AID 485364, 2010; note: potency is the fitted concentration of half-maximal effect; % is set by controls: 0 for no effect and ±100 for the full control effect; nearly all actives have a fitted effect of over 60% in size
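TGR 20 nM + NADPH 100 uM (dispensed conc.), cpd preinc 15 min RT; start with NADPH (500 uM addition) then DTNB (15 mM addition). Kinetic TNB absorbance, 405 nm filter. Four-parameter Hill fit across titration.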
Starred values were filed as active, the others as inactive; ? = inconclusive; nt = no result shown; [ ] = dose if it differs, or a comment. This is one part of a sample in which hits are shown more often than they occur. Unless noted, calls come from the whole dose curve; as a rule, active = well fitted curve in the direction sought with a large enough effect; inconclusive = small, poorly fitted or top-dose-only effect, or another doubt; inactive = no such curve, though single readings can be large; an effect the other way counts as inactive or inconclusive.

SMILES	Shiga toxin inh	Tb PYK inh	CHX counter	Giardia FBPA inh	LmPK inh	Sm TGR block
Cc1cccc(NC(=O)c2ccc(CN3CC(=O)N4CCCCC4C3=O)cc2)c1C (configuration not stated)	nt	-3%	nt	nt	nt	-5%
CC(C)c1ccc(C2CC(=O)N3CN(Cc4ccco4)CSC3=C2C#N)cc1 (configuration not stated)	-5	?	-10	?	0%	2.2µM*
O=C(Cc1noc2ccccc12)Nc1ccc(Cl)cc1	22	1%	35*	-2%	-2%	-2%
CNc1cc(CSc2ccc(Cl)cc2)nc(C)n1	99*	-2%	47*	3%	-6%	-1%
O=C(N/N=C/c1ccccc1F)c1csc2c1CCCC2	79*	-10%	42*	3%	3%	-21%
CC(=O)N1CCc2c(sc3c2c(=O)n(-c2ccc(C)cc2)c(=O)n3Cc2ccccc2C)C1	nt	-4%	nt	nt	nt	-8%
CCOC(=O)C1=C(CN2CCSCC2)NC(=O)NC1c1ccc2c(c1)OCO2 (configuration not stated)	-2	-2%	-6	-4%	-3%	4%
Cc1cccc(-c2nc(NCCCN(C)C)c3ccccc3n2)c1	51	0%	14*	?	3%	2%
CCc1ccccc1Nc1nc2ccccc2[nH]1	nt	3%	nt	nt	nt	nt
Cc1ccc(C(=O)O)cc1NC(=S)NCCc1ccccc1	2	10%	-2	?	1%	-9%
COc1ccc2cc3cc(C(=O)NCCCN4CCC(C)CC4)oc3nc2c1	128*	0%	43*	nt	-4%	2%
Cc1ccc(Cl)cc1NC(=O)Cn1cc(S(=O)(=O)Cc2ccccc2Cl)c2ccccc21	nt	3%[15.4 µM]	nt	nt	nt	0%
CN(C)CCCNc1oc(/C=C/c2ccccc2)nc1C#N	65*	-3%	42*	-2%	-2%	-1%
Cc1ccccc1-n1nc(CO)c(C(=O)NCCc2ccccc2)n1	nt	-9%	nt	nt	nt	3%
Cc1ccc(OCC(=O)Nc2ccncc2)c(C)c1	23	-4%	20*	13%	1%	5%
O=C1C(Cl)=C(Nc2ccc(F)cc2)C(=O)N1CCc1ccccc1	82*	2%	59*	0%	-2%	-4%
CC(C)=CC(=O)Nc1ccc2c(c1)OCO2	68*	-23%	25*	-3%	?	2%
COc1ccc(Nc2ncnc3c2nc2n3CCCCC2)cc1	nt	4%	nt	nt	nt	1%
Cc1cccc(C)c1OCCCn1c(CCNC(=O)C2CCCCC2)nc2ccccc21	-2	-8%	-5	nt	nt	14%
COc1ccc(/C=C\c2onc(C)c2S(=O)(=O)N2CCC(C(=O)Nc3ccc(Cl)cc3)CC2)cc1	nt	0%	nt	nt	nt	3%
CC(NC(=O)NC(=O)c1ccc(Cl)cc1Cl)C1CC1 (configuration not stated)	167*	3%	39*	6%	-1%	6%
CCCCCCC(=O)Cc1cc(OC)c(OC)cc1C=C(C(=O)OCC)C(=O)OCC	-9	nt	2	-6%[12.9 µM]	1%	40µM*
Cc1ccsc1/C=N/NC(=O)c1ccccn1	47*	-21%	62*	1%	?	-9%
Fc1cccc(-c2n[nH]c(=S)n2-c2ccccc2)c1	nt	?	0	7%	?	-15%
CCOC(=O)/C(=C/C=C1\Sc2cc(C)c(C)cc2N1CC)C(C)=O	-19	-3%	0	-22%	5%	45µM*
SMILES	Shiga toxin inh	Tb PYK inh	CHX counter	Giardia FBPA inh	LmPK inh	Sm TGR block
Fc1ccccc1N1CCN(c2c3c(nc4nncn24)CCC3)CC1	nt	-2%	nt	nt	nt	0%
Cc1ccc(C)c(NC(=O)N2CCCCCC2)c1	9	6%	10	-1%	-3%	-2%
O=c1ccccn1CCOc1ccccc1Cl	45*	-7%	19*	1%	-3%	-7%
Cc1ccc(N=Cc2ccc[nH]2)c(O)c1	98*	-6%	44*	?	-1%	?
COc1cc(-c2cc(OC)c3c(C)oc(C)c3c(=O)c2)ccc1OC(=O)c1ccccc1F	nt	?	nt	nt	nt	-1%
O=C(Nc1ncccn1)c1ccc([N+](=O)[O-])o1	64*	-12%	52*	-24%	-4%	?
COC(=O)c1ccc(NC(=O)c2ccc3nsnc3c2)cc1	25	4%	1	-6%	-1%	1%
C/C(=N\n1c(C)nc2ccccc2c1=O)c1ccc(N)cc1	nt	0%	nt	nt	nt	nt
CC(=O)c1ccc(S(=O)(=O)Nc2ccc(-c3ccc(N4CCCCC4)nn3)cc2)cc1	nt	-12%	nt	nt	nt	-6%
CN1C(=O)C2(c3ccccc31)N(c1cccc(C(F)(F)F)c1)C(=O)CS2(=O)=O (configuration not stated)	nt	-13%	nt	nt	nt	-1%
CCn1c(/C=C/c2ccccc2)nc2ccccc2c1=O	19	0%	2	5%	5%	9%
CC(C)(C)NC(=O)c1cc2c(ccc3ccccc32)oc1=O	nt	3%	27*	1%	2%	0%
CC(=O)O[C@]1(C(C)=O)CC[C@@H]2[C@@H]3C=C(Cl)C4=CC(=O)[C@H]5C[C@@H]5[C@]4(C)[C@H]3CC[C@]21C	nt	nt	nt	3%[21.7 µM]	nt	nt
COc1ccc(C(=O)Nc2ccccc2C(=O)NCc2cccnc2)cc1	-4	3%	9	6%	3%	-1%
CC(=O)Nc1sc(N/N=C/c2ccc(C)cc2)nc1-c1ccc(C)cc1	71*	-11%	52*	-11%	22%	-13%
O=C(Nc1ccc(Br)cn1)c1ccc(COc2c(F)c(F)cc(F)c2F)o1	nt	3%	nt	nt	nt	-4%
Cc1ccc2nc(-c3cc(N)cc(N)c3)oc2c1	36	-1%	17*	-13%	?	50µM*
O=C(CCSCc1cccc(Cl)c1)NCc1ccccc1Cl	nt	0%	nt	nt	nt	4%
CC(C)c1cc(C(=O)Nc2cc(Cl)ccc2O)no1	143*	-4%	68*	-20%	-2%	2%
Cn1cnnc1SCC(=O)Nc1ccc2nc(SCc3ccccc3F)sc2c1	165*	-9%	50*	0%	5%	-15%
COc1ccc(Nc2nnc(-c3ccncc3)s2)cc1Cl	71*	-12%	49*	1%	-7%	5%
CCc1ccccc1N1C(=O)N(Cc2ccccc2C)c2ccccc2S1(=O)=O	nt	0%	nt	nt	nt	17%
